Numbering of substitutions follows the chain as printed.

In paper PMC9838217, “Structure of SALL4 zinc finger domain reveals link between AT-rich DNA binding and Okihiro syndrome” one finds binding signal data, which are given here for 30 sequences.

Holding throughout (assay): HT-SELEX; high values mean tight binding
Holding throughout (conditions): protein: recombinant; vector His6-GST; dsDNA, one strand shown

One experiment has as its target T1, SALL4 ZFC4 WT (HT-SELEX) (Mus musculus, UniProt Q8BX22 870-940).
T1 sequence: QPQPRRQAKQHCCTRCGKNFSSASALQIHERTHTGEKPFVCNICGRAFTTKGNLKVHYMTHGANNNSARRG
In a few lines:
(§1)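 Binding signal is defined as the fold change of each canonical k-mer's read fraction versus the initial random library. Selections used 1 µg of purified recombinant mouse SALL4 zinc finger cluster 4 (residues 870–940) with library DNA (1.5 µg first cycle, 200 ng later) in 100 µl of 10 mM Tris–HCl pH 7.5, 50 mM NaCl, poly(dI-dC) and DTT, for 10 min at room temperature, followed by Ni2+ bead capture, washing and PCR. Up to 6 such cycles were run in triplicate before MiSeq sequencing and 6-mer scanning.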

Experiment [1] has as its target T2, SALL4 ZFC4 R900W (HT-SELEX) (Mus musculus, UniProt Q8BX22 870-940, R900W).
T2 sequence: T1 sequence with R31W
The method, boiled down: as §1

For experiment [2], the target named is T3, SALL4 ZFC4 G921D (HT-SELEX) (Mus musculus, UniProt Q8BX22 870-940, G921D).
T3 sequence: T1 sequence with G52D
In a few lines:
as §1

Turning to GAATCA, the binding signal with SALL4 ZFC4 WT (HT-SELEX) came out at 1.35 ± 0.0589 fold-change vs cycle 0; in experiment [1] it was 1.45 ± 0.0456 fold-change vs cycle 0; in experiment [2] it was 1.38 ± 0.0555 fold-change vs cycle 0.
As to ACACTA, the binding signal in the experiment with SALL4 ZFC4 WT (HT-SELEX) came to 1.26 ± 0.0187 fold-change vs cycle 0; in experiment [1], 1.3934 ± 0.0013 fold-change vs cycle 0; in experiment [2], 1.36 ± 0.0513 fold-change vs cycle 0.
TATACA: the binding signal with SALL4 ZFC4 WT (HT-SELEX) was determined as 2.08 ± 0.107 fold-change vs cycle 0; in experiment [1] it was 1.99 ± 0.114 fold-change vs cycle 0; in experiment [2], 1.77 ± 0.145 fold-change vs cycle 0.
Taken in the same sequence, the figures for AACACG were 0.6337 ± 0.00219 fold-change vs cycle 0, 0.737 ± 0.0205 fold-change vs cycle 0 and 0.823 ± 0.0377 fold-change vs cycle 0.
For TTAAAA, the binding signal with SALL4 ZFC4 WT (HT-SELEX) came to 2.8 ± 0.232 fold-change vs cycle 0; in experiment [1] it was 2.26 ± 0.146 fold-change vs cycle 0; in experiment [2], 1.97 ± 0.21 fold-change vs cycle 0.
The like results for TAGAGA were, in that order, 1.42 ± 0.0253 fold-change vs cycle 0, 1.54 ± 0.113 fold-change vs cycle 0 and 1.48 ± 0.0729 fold-change vs cycle 0.
For GAACTC, the binding signal with SALL4 ZFC4 WT (HT-SELEX) is 0.875 ± 0.0352 fold-change vs cycle 0; in experiment [1], 1.03 ± 0.0309 fold-change vs cycle 0; in experiment [2], 1.04 ± 0.0772 fold-change vs cycle 0.
As to CAGGTC, the binding signal with SALL4 ZFC4 WT (HT-SELEX) was 0.406 ± 0.041 fold-change vs cycle 0; in experiment [1] it was 0.487 ± 0.0258 fold-change vs cycle 0; in experiment [2], 0.603 ± 0.0536 fold-change vs cycle 0.
The like results for AATATG were, in that order, 2.8 ± 0.213 fold-change vs cycle 0, 1.83 ± 0.0804 fold-change vs cycle 0 and 1.66 ± 0.102 fold-change vs cycle 0.
Taken in the same sequence, the figures for AGTGTC were 0.664 ± 0.023 fold-change vs cycle 0, 0.81 ± 0.0199 fold-change vs cycle 0 and 0.9 ± 0.0262 fold-change vs cycle 0.
Taken in the same sequence, the figures for CCAAAA were 0.9105 ± 0.0059 fold-change vs cycle 0, 0.953 ± 0.0119 fold-change vs cycle 0 and 0.997 ± 0.0429 fold-change vs cycle 0.
Consider AGGTGG, for which the values for the binding signal (with SALL4 ZFC4 WT (HT-SELEX); in experiment [1]; in experiment [2]) were 0.487 ± 0.0135 fold-change vs cycle 0, 0.556 ± 0.0106 fold-change vs cycle 0 and 0.647 ± 0.0454 fold-change vs cycle 0, respectively.
As to CCTTCC, the binding signal stood at 0.487 ± 0.0167 fold-change vs cycle 0 with SALL4 ZFC4 WT (HT-SELEX), 0.593 ± 0.0214 fold-change vs cycle 0 in experiment [1] and 0.661 ± 0.0352 fold-change vs cycle 0 in experiment [2].
Take GTTACA: the binding signal with SALL4 ZFC4 WT (HT-SELEX) was determined as 1.35 ± 0.0329 fold-change vs cycle 0; in experiment [1] it was 1.46 ± 0.0565 fold-change vs cycle 0; in experiment [2], 1.37 ± 0.0864 fold-change vs cycle 0.
In the case of CGTCTC, the binding signal stood at 0.379 ± 0.0073 fold-change vs cycle 0 in the experiment with SALL4 ZFC4 WT (HT-SELEX), 0.467 ± 0.0242 fold-change vs cycle 0 in experiment [1] and 0.574 ± 0.0434 fold-change vs cycle 0 in experiment [2].
Consider ATCTAC, for which the binding signal was determined as 1.31 ± 0.0255 fold-change vs cycle 0 with SALL4 ZFC4 WT (HT-SELEX), 1.41 ± 0.0427 fold-change vs cycle 0 in experiment [1] and 1.38 ± 0.0966 fold-change vs cycle 0 in experiment [2].
For ATACAG, the binding signal with SALL4 ZFC4 WT (HT-SELEX) is 1.33 ± 0.0931 fold-change vs cycle 0; in experiment [1] it was 1.41 ± 0.0818 fold-change vs cycle 0; in experiment [2], 1.36 ± 0.0886 fold-change vs cycle 0.
As to TCCTAA, the binding signal with SALL4 ZFC4 WT (HT-SELEX) is 1.43 ± 0.0908 fold-change vs cycle 0; in experiment [1], 1.56 ± 0.119 fold-change vs cycle 0; in experiment [2], 1.46 ± 0.14 fold-change vs cycle 0.
Taken in the same sequence, the figures for CACTTC were 0.777 ± 0.0329 fold-change vs cycle 0, 0.925 ± 0.0515 fold-change vs cycle 0 and 0.946 ± 0.0498 fold-change vs cycle 0.
Turning to AGTCCC, the binding signal with SALL4 ZFC4 WT (HT-SELEX) was determined as 0.468 ± 0.0376 fold-change vs cycle 0; in experiment [1], 0.54 ± 0.0297 fold-change vs cycle 0; in experiment [2], 0.65 ± 0.0407 fold-change vs cycle 0.
Taken in the same sequence, the figures for AATAGT were 1.96 ± 0.0795 fold-change vs cycle 0, 1.94 ± 0.0794 fold-change vs cycle 0 and 1.77 ± 0.136 fold-change vs cycle 0.
The like results for AGTTGG were, in that order, 0.73 ± 0.0169 fold-change vs cycle 0, 0.834 ± 0.0159 fold-change vs cycle 0 and 0.883 ± 0.0279 fold-change vs cycle 0.
For CGGTAC, the binding signal with SALL4 ZFC4 WT (HT-SELEX) stood at 0.362 ± 0.0117 fold-change vs cycle 0; in experiment [1] it was 0.437 ± 0.0232 fold-change vs cycle 0; in experiment [2], 0.552 ± 0.049 fold-change vs cycle 0.
With ATCCGA, the binding signal with SALL4 ZFC4 WT (HT-SELEX) was determined as 0.684 ± 0.0383 fold-change vs cycle 0; in experiment [1], 0.781 ± 0.0221 fold-change vs cycle 0; in experiment [2], 0.89 ± 0.0142 fold-change vs cycle 0.
The like results for ACTACG were, in that order, 0.659 ± 0.026 fold-change vs cycle 0, 0.728 ± 0.025 fold-change vs cycle 0 and 0.821 ± 0.0676 fold-change vs cycle 0.
The like results for GTGGTA were, in that order, 0.757 ± 0.0708 fold-change vs cycle 0, 0.849 ± 0.0366 fold-change vs cycle 0 and 0.874 ± 0.0298 fold-change vs cycle 0.
Take AATCAC: the binding signal turned out to be 1.31 ± 0.0497 fold-change vs cycle 0 with SALL4 ZFC4 WT (HT-SELEX), 1.46 ± 0.03 fold-change vs cycle 0 in experiment [1] and 1.42 ± 0.0791 fold-change vs cycle 0 in experiment [2].
Taken in the same sequence, the figures for GCGTAA were 0.494 ± 0.0275 fold-change vs cycle 0, 0.556 ± 0.0061 fold-change vs cycle 0 and 0.651 ± 0.033 fold-change vs cycle 0.
Regarding GCAAAA, the results for the binding signal (with SALL4 ZFC4 WT (HT-SELEX); in experiment [1]; in experiment [2]) were 0.804 ± 0.0195 fold-change vs cycle 0, 0.786 ± 0.0174 fold-change vs cycle 0 and 0.873 ± 0.0736 fold-change vs cycle 0, respectively.
GGACTA: the binding signal in the experiment with SALL4 ZFC4 WT (HT-SELEX) is 0.732 ± 0.0464 fold-change vs cycle 0; in experiment [1], 0.855 ± 0.0609 fold-change vs cycle 0; in experiment [2], 0.897 ± 0.0585 fold-change vs cycle 0.
